Compound activity: PubChem BioAssay, National Center for Advancing Translational Sciences (NCATS)
This is a sample that favours compounds with a hit; in the whole collection about 6.9% have one here.
BAZ2B inh – inhibitors of human BAZ2B bromodomain | Q9UIF8 | AlphaScreen BAZ2B-H3K14Ac peptide displacement | Potency, µM (doses to about 114 µM), for the others: top-dose activity change, negative = inhibition, usual class: inhibitors | 4.4% of 360,000 active | AID 504333; also: % is scaled to controls: 0 for no effect and ±100 for the full control effect; nearly all actives have a fitted effect of over 60% in size
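AlphaScreen luminescence quantifies BAZ2B engagement of H3K14Ac peptide; the protein and biotinylated peptide are both at 50 nM final, buffer PBS pH 7.4 with 0.01% Tween-20, all steps at room temperature.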
PLK1 PBD block – PLK1 (human) polo-box domain binding inhibition; Potency, µM, for inactives: max response, negative = inhibition, usual class: inhibitors; 2.8% of 360,000 active; Plk1 PBD binding of FITC phosphopeptide, fluorescence polarization; also: series mostly up to about 57 µM; % is scaled to controls: 0 for no effect and ±100 for the full control effect; nearly all actives have a fitted effect of over 65% in size
Target sequence (P53350 whole entry, looked up, the tested form may be a part): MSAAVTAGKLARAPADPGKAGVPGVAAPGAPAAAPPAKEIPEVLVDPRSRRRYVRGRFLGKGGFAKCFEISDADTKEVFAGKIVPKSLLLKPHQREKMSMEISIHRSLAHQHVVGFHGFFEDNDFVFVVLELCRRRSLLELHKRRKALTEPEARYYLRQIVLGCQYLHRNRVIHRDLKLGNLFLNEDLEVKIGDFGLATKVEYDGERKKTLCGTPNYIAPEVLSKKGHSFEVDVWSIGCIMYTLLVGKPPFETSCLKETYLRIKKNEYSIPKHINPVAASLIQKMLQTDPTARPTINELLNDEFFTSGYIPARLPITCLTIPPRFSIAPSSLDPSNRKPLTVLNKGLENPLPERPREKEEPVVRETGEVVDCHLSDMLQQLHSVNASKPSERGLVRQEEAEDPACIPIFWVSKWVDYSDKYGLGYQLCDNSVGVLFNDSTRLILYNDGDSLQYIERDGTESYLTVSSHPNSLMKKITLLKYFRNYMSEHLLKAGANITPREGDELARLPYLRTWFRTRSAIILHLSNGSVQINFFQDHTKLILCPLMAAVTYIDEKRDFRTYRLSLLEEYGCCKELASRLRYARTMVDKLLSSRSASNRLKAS
L3MBTL1 block – inhibitors of human L3MBTL1; Q9Y468; AlphaScreen L3MBTL1–H3K9me1 peptide binding; Potency, µM (series often up to 57.1 µM), for the others: at the top dose activity, negative = inhibition, usual class: inhibitors; 0.66% of 230,000 active; AID 485360; also: % is scaled to controls: 0 for no effect and ±100 for the full control effect; nearly all actives have a fitted effect of over 60% in size
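Displacement of a biotinylated histone H3(1-15) peptide monomethylated at Lys9 (75 nM) from L3MBTL1 (50 nM) was measured by AlphaScreen after a 30 min room-temperature compound incubation; cefsulodin titration served as intraplate control.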
JMJD2A Tudor – JMJD2A Tudor domain (human) inhibition; 4.4% of 390,000 active; O75164; AID 504339; AlphaScreen JMJD2A-Tudor / H3K4me3 peptide binding; Potency, µM (series often up to 114 µM), for inactives: at the highest dose activity change, negative = inhibition, most hits filed as inhibitors; also: % is scaled to controls: 0 for no effect and ±100 for the full control effect; nearly all actives have a fitted effect of over 50% in size
HP1b chromo inh – blocks HP1-beta chromodomain binding to methylated histone tails; P83916; AlphaScreen HP1-beta / biotin-H3K9me3 peptide binding; Potency, µM (highest dose often 114 µM), inactives show at the top dose activity change, negative = inhibition, most hits filed as inhibitors; 0.56% of 390,000 active; AID 540317; also: nearly all actives have a fitted effect of over 70% in size
Target sequence (P83916 whole entry, looked up): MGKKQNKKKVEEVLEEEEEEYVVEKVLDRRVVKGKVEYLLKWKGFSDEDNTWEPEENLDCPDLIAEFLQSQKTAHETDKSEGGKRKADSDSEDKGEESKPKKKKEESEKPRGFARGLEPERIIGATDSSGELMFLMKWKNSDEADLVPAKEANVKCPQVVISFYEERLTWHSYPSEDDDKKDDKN
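Compound inhibition of the preformed complex between 50 nM HP1-beta and 50 nM biotinylated H3K9me3 peptide was read by AlphaScreen. Buffer was PBS pH 7.4 with 0.01% Tween-20. Incubations ran 30 min at room temperature, with 10 ug/mL donor/acceptor beads.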
VDR inhibitor – vitamin D3 receptor (human) inhibition. P11473. VDR-SRC2-3 peptide fluorescence polarization, 2 h. Potency, µM, without a hit: max response, negative = inhibition, actives largely listed as inhibitors. 0.93% of 400,000 active. AID 504847; also: % is scaled to controls: 0 for no effect and ±100 for the full control effect
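Signal is fluorescence polarization, reporting how far test compounds block the interaction of VDR with the SRC2-3 coregulator peptide after a 2 h room-temperature incubation.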
* hit, by the source's call; ? = inconclusive; · = no result shown; ! = not active in a repeat; [ ] = another dose, or the depositor's remark. Calls follow the shape of the dose curve; as a rule, active = well fitted curve in the direction sought with a large enough effect; inconclusive = small, poorly fitted or top-dose-only effect, or another doubt; inactive = no such curve, though single readings can be large; an effect the other way counts as inactive or inconclusive. Potency is read from the fitted curve at half-maximal effect.

SMILES | BAZ2B inh | PLK1 PBD block | L3MBTL1 block | JMJD2A Tudor | HP1b chromo inh | VDR inhibitor
CC(OCC(O)CNCC1COc2ccccc2O1)c1ccc(Cl)cc1 (stereo not drawn) | 79.4µM* | 3.5% | 22.3% | 2.24µM* | ? | -24.6%
CCOC(=O)CSc1nc2cc(OC)ccc2cc1C#N | -10.3% | -6.3% | · | -6.8% | 49.6% | -0.3%
O=C1c2ccccc2[C@@H]2CC(O)C(O)CCN12 (stereo partly drawn) | · | -3.8% | -5.2% | -1.4% | 38.3% | -14.8%
OC1=C(O)c2nc3cc(F)ccc3nc21 | -12.3% | 21.2µM* | · | -12.4% | 17.1% | -6.8%
CCCCC/C=C\C/C=C\C/C=C\CCCCC(=O)O | 9.2% | ? | ? | -25.2% | 30.1% | 39.8µM*!
O=C(c1ccco1)N1CCN(Cc2ccc(F)cc2)CC1 | 79.4µM* | 2.6% | -2.6% | 20µM* | ? | 2.4%
CCN(Cc1ccccc1)C(=O)CCS(=O)(=O)c1ccc2c(c1)NC(=O)CO2 | -15.9% | 21.2µM* | · | -24.4% | -9.7% | -19.3%
COc1cc(-c2noc(-c3ccc(NCc4ccco4)c([N+](=O)[O-])c3)n2)cc(OC)c1OC | ? | · | · | -15.9% | 34.8% | 7.7%
Cc1ccc(CNC(=O)c2cc3c(s2)-c2ccccc2SC3)cc1 | -3.2% | · | · | 4.7% | 29.8% | 14.5%
Cc1nc2ccn(Cc3ccccc3)c(=O)c2cc1C(=O)NCc1ccccc1F | 3.6% | · | · | -7.0% | 63.0% | 8.8%
S=c1nc(C2CC2)n(-c2ccccc2)[nH]1 | -12.4% | -20.5% | · | 2.51µM* | 22.7% | 5.7%
Cc1nc2ccccc2c(=O)n1NC(=O)/C=C/c1ccccc1 | 9.8% | -6.1% | 8.9% | -7.7% | 25.1% | 9.5%
COc1ccccc1NC(=O)C1=C(C)Nc2c(C(=O)Nc3cccc(C)c3)cnn2C1c1ccccc1Cl (stereo not drawn) | 0.4%[57.1 µM] | · | · | -31.4% | -8.8% | 14.9%
c1nc(SSc2ncnc3nc[nH]c23)c2[nH]cnc2n1 | · | 0.844µM* | · | 0.794µM* | ? | 25.1µM*
CSCC[C@H](NC(=O)c1ccc(Br)o1)c1nnc2ccccn12 | 1.0% | 10.6µM* | · | ? | -23.4% | ?
Cc1ccc(C(C)C)cc1OCCn1cncn1 | 79.4µM* | 7.6% | 7.3% | 2.24µM* | 50.1µM* | -9.1%
Cc1ccc2nc(NC(=O)CSc3nccn3Cc3ccc(Cl)cc3)sc2c1 | -13.2% | · | · | -25.5% | -20.6%[57 µM] | 7.5%
N#CC1=C(S)N(c2ccccc2)C(c2cccs2)NC1=O (stereo not drawn) | -21.9% | ? | 15.1% | -19.6% | 7.3% | ?
Cc1cc(C2=NNC(=NC3CCCCC3)SC2)c(C)n1-c1c(C)n(C)n(-c2ccccc2)c1=O | ? | -17.9% | -8.5% | -35.9% | 0.4% | -12.0%
O=C(CSc1ncnc2nc[nH]c12)c1ccc2ccccc2c1 | -21.9% | -1.5% | 22.5% | 79.4µM* | 17.2% | 9.2%
COC1=C(Nc2ccccc2)C(=O)c2ccccc2C1=O | 14.1µM* | -2.5% | 31.6µM* | 14.1µM* | 35.5µM* | 44.7µM*
CC(C)c1nc2ccccc2c2nnc(SCC(=O)NCc3ccco3)n12 | -4.3% | 29.9µM* | · | ? | -19.1% | -18.5%
CCOC(=O)N1CCN(/[N+]([O-])=N/Oc2ccc([N+](=O)[O-])cc2[N+](=O)[O-])CC1 | · | · | · | -19.3% | 63.2% | 44.7µM*
O=C(O)C1=C[C@H](c2ccc(F)cc2)C[C@H](OCCCCO)O1 | 79.4µM* | -10.4% | · | -23.7% | 58.3% | 8.7%
S=C(NCCCc1cnc[nH]1)NCCCN(Cc1ccc(Cl)c(Cl)c1)c1ccccn1 | · | · | · | 44.7µM* | · | ·
SMILES | BAZ2B inh | PLK1 PBD block | L3MBTL1 block | JMJD2A Tudor | HP1b chromo inh | VDR inhibitor
COc1ncc2ncc(=O)n(C3CC3)c2n1 | · | · | · | · | · | -1.5%
CC(NC(=O)c1ccccc1)C(=O)NC1=NCCS1 (stereo not drawn) | -2.7% | -2.0% | 5.7% | ? | 12.2% | -4.9%
CCc1cc(=O)[nH]c(SCc2nc(-c3ccc(C(F)(F)F)cc3)no2)n1 | -1.1% | · | · | 2.9% | 24.9%[57 µM] | 9.0%
Cc1c(Cl)cccc1NC(=O)N1CCN(C(=O)c2ccco2)CC1 | -4.0% | 16.8µM* | · | ? | -9.2%[57 µM] | -25.3%
CC(=O)Nc1ccc(-c2ccnc3c2CC(C(=O)NCC2CCOCC2)O3)cc1 (stereo not drawn) | · | -12.8% | · | · | · | ·
COc1ccc(CN2CCN(C(=O)c3ccco3)CC2)cc1 | 5.2% | -9.2% | 3.4% | -1.6% | 5.5% | -14.5%
COc1cc2[nH]c(=S)n(CCN3CCOCC3)c(=O)c2cc1OC | ? | -5.6% | -6.5% | 31.6µM* | -0.5% | -0.8%
COc1ccc(C(C)C)cc1S(=O)(=O)NCCc1c(C)[nH]c2c(Cl)cccc12 | 28.2µM* | · | · | ? | -11.8% | 0.6%
CCCCCCCCNC(=S)NCCN1CCCCC1 | ? | -10.4% | -0.5% | 79.4µM* | ? | -7.0%
CCCCN(CCCC)S(=O)(=O)c1ccc(NC(=O)Cc2cccs2)cc1 | ? | 2.3% | · | 44.7µM* | -27.2% | -2.2%
CCCC[C@@H]1Cc2[nH][nH]c(=O)c2[C@@H](c2ccc(Cl)cc2)O1 | · | -21.6% | · | · | · | ·
CCOc1ccc(NC(=S)NCCCN2CCN(c3ccc(OC)cc3)CC2)cc1 | 35.5µM* | 1.7% | · | ? | -5.2% | -2.8%
CCCOc1ccc(-c2cc(C(F)(F)F)c(C#N)c(SCCC(=O)O)n2)cc1 | ? | · | · | 79.4µM* | -17.3% | -4.1%
O=C(Nc1ccc(N2CCOCC2)c(Cl)c1)c1ccccc1Cl | -1.0% | -9.6% | 11.0% | -4.7%[57.1 µM] | 51.1% | -11.2%
CCOc1ccc(CNC(=O)c2ccc(-c3nc(CS(=O)(=O)c4ccccc4)c(C)o3)cc2)cc1 | -18.3% | · | · | -6.9% | 23.4% | 17.0%
CC(C)N(NC(=O)c1cccc2ccccc12)C(C)C | 13.1% | -7.7% | · | -5.4% | 32.9% | 0.3%
O=C(/C=C/[C@H]1O[C@@H](n2ccc(=O)[nH]c2=O)[C@H](O)[C@@H]1O)NCCN1CCOCC1 | · | -10.4% | · | · | · | ·
Cc1ccc(OCCN2CCN(c3nc(NCc4ccco4)c4ccccc4n3)CC2)cc1 | ? | -6.6% | -9.6% | 56.2µM* | -33.5% | 7.6%
CC(C)(C)c1nc2ccccc2c2nnc(SCC(=O)NCc3ccco3)n12 | -7.0% | -6.1% | -4.7% | -32.3% | -0.7% | -6.3%
COc1ccc(C(=O)Nc2nc3ccccc3s2)c(OC)c1 | -17.5% | 3.36µM* | · | 20µM* | 15.5% | ?
CC1(C(=O)NS(=O)(=O)c2ccc(Cl)s2)CCN1C(=O)Cc1ccccc1Cl (stereo not drawn) | · | -5.4% | · | · | · | ·
CCS(=O)(=O)C1=NN2C(=N)/C(=C\c3ccc(SCc4ccco4)o3)C(=O)N=C2S1 | 50.1µM* | ? | 31.6µM* | 31.6µM* | ? | 12.3%
c1ccc(Nc2cc(-c3ccoc3)ncn2)cc1 | · | · | · | · | · | 11.2µM*
CCc1ccc(/C(C)=N/NC(=O)CNC(=O)/C=C/c2ccccc2OC)cc1 | 5.0% | -8.9% | · | -9.3% | 2.4% | -9.8%
